Assay results published in PubChem BioAssay (NCATS).
Values joined by “and” are separate entries in the source; they are usually repeats but may differ in a detail not shown here. Equal entries are not always repeated. Inconclusive results are not listed. Active and inactive are the calls of the source. The call rests on the fitted dose curve; in most records, active means well fitted inhibition curve with a large enough effect; inconclusive means small, poorly fitted or top-dose-only effect; inactive means flat fitted curve, though single readings scatter.

How the values were obtained:
[1] = tested on: PC15; assay: qHTS profiling for inhibitors of Plasmodium falciparum proliferation (AID 504749); further: potency means the concentration at half of the fitted maximal effect; conditions: P. falciparum in erythrocytes, SYBR Green DNA, 72 h; series mostly up to 28.7 µM
Procedure, shortened: (§1)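 P. falciparum-infected erythrocytes (0.3% parasitemia, 2.5% hematocrit final) were exposed to compounds for 72 h at 37 C in 5% CO2, then lysed with SYBR Green buffer overnight at room temperature; parasite DNA fluorescence was normalized to artemisinin and DMSO controls.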

[2] = tested on: PC26; assay: as above; conditions: P. falciparum in erythrocytes, SYBR Green DNA, 72 h; series mostly up to 28.7 µM
Procedure, shortened: as §1

[3] = tested on: PC49; assay: as above; conditions: P. falciparum in erythrocytes, SYBR Green DNA, 72 h; series mostly up to 28.7 µM
Procedure, shortened: as §1

[4] = tested on: SC27B; assay: as above; conditions: P. falciparum in erythrocytes, SYBR Green DNA, 72 h; series mostly up to 28.7 µM
Procedure, shortened: as §1

[5] = tested on: TAB109; assay: as above; conditions: P. falciparum in erythrocytes, SYBR Green DNA, 72 h; series mostly up to 28.7 µM
Procedure, shortened: as §1

[6] = tested on: TAB113; assay: as above; conditions: P. falciparum in erythrocytes, SYBR Green DNA, 72 h; series mostly up to 28.7 µM
Procedure, shortened: as §1

[7] = tested on: TAB165; assay: as above; conditions: P. falciparum in erythrocytes, SYBR Green DNA, 72 h; series mostly up to 28.7 µM
Procedure, shortened: as §1

[8] = tested on: W2; assay: as above; conditions: P. falciparum in erythrocytes, SYBR Green DNA, 72 h; series mostly up to 28.7 µM
Procedure, shortened: as §1

[9] = tested on: HaCat; assay: Cytotoxic Profiling of Annotated Libraries Using Quantitative High-Throughput Screening (AID 1296008); conditions: Five cell lines viability, CellTiter-Glo ATP luminescence, 48-72 h; max response: hits give low values; on max response: on the % scale 0 is the no-effect control and ±100 the full control effect
Procedure, shortened: (§2)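 Compounds were pin-transferred onto cells and incubated 48 or 72 hr at 37 degree Celsius, 95% humidity. CellTiter-Glo was added, plates sat 10 min at room temperature, then ATP-coupled luminescence was imaged as the viability read-out.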

[10] = tested on: NIH3T3; assay: as above; conditions: Five cell lines viability, CellTiter-Glo ATP luminescence, 48-72 h; max response: hits give low values
Procedure, shortened: as §2

[11] = tested on: HACAT; assay: qHTS assay to identify novel small-molecules to repurpose for Merkel cell carcinoma treatment (AID 1296009); conditions: MCC and control cell lines, CellTiter-Glo viability, 72 h; at 44.8 µM (top of the series) unless noted; further: potency means the concentration at half of the fitted maximal effect
Procedure, shortened: (§3)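 Cells exposed to NPC (8-point) and MIPE (11-point) compound dilutions for 72 hr at 37 degree celsius; viability read by CellTiter-Glo luminescence, normalized to no-cell and DMSO in-plate controls.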

[12] = tested on: MCC-13; assay: as above; conditions: MCC and control cell lines, CellTiter-Glo viability, 72 h; series mostly up to 46 µM
Procedure, shortened: as §3

[13] = tested on: MKL-1; assay: as above; conditions: MCC and control cell lines, CellTiter-Glo viability, 72 h; series mostly up to 46 µM
Procedure, shortened: as §3

[14] = tested on: MKL-2; assay: as above; conditions: MCC and control cell lines, CellTiter-Glo viability, 72 h; series mostly up to 46 µM
Procedure, shortened: as §3

[15] = tested on: KB-3-1; assay: Cytotoxic Profiling of Annotated Libraries Using Quantitative High-Throughput Screening (AID 1296008); conditions: Five cell lines viability, CellTiter-Glo ATP luminescence, 48-72 h; max response: hits give low values; on max response: on the % scale 0 is the no-effect control and ±100 the full control effect
Procedure, shortened: as §2

[16] = tested on: CRL-7250; assay: qHTS assay to identify novel small-molecules to repurpose for Merkel cell carcinoma treatment (AID 1296009); conditions: MCC and control cell lines, CellTiter-Glo viability, 72 h; further: potency means the concentration at half of the fitted maximal effect
Procedure, shortened: as §3

[17] = tested on: MCC-26; assay: as above; conditions: MCC and control cell lines, CellTiter-Glo viability, 72 h; series mostly up to 46 µM
Procedure, shortened: as §3

[18] = at 44.8 µM (top of the series) unless noted
Further: nearly all actives have a fitted effect of over 60% in size.

O=c1oc2ccccc2c(O)c1Cc1c(O)c2ccccc2oc1=O
inactive: Potency [1] | Potency [2] | Potency [3] | Potency [4] | Potency [5] | Potency [6] | Potency [7] | Potency [8] | outcome [9] | outcome [10] | outcome [11] | outcome [12] | Potency [13] | Potency [14]

CN=C1CN(O)C(c2ccccc2)=c2cc(Cl)ccc2=N1
inactive: max response [15] -12.7% and 2.13%

O=C1Nc2ccc(Cl)cc2C(c2ccccc2Cl)=NC1O (centres undefined)
inactive: Potency [1] | Potency [2] | Potency [3] | Potency [4] | Potency [5] | Potency [6] | Potency [7] | Potency [8] | max response [15] 3.46%

COP(=S)(OC)SCN1C(=O)c2ccccc2C1=O
inactive: Potency [1] | Potency [2] | Potency [3] | Potency [4] | Potency [5] | Potency [6] | Potency [7] | Potency [8] | outcome [9] | max response [15] 6.87% | outcome [11] | outcome [12]
active: Potency [14] 11900 nM

CC(C)c1c(CN(C)C(C)Cc2ccccc2)n(C)n(-c2ccccc2)c1=O (centres undefined)
inactive: max response [15] 1.6% | max response [10] 4.46% | outcome [12] | Potency [13] | Potency [14]

CCC1=C(C)CN(C(=O)NCCc2ccc(S(=O)(=O)NC(=O)NC3CCC(C)CC3)cc2)C1=O (centres undefined)
inactive: outcome [16, 18]

CC(=O)O[C@]1(C(C)=O)CC[C@H]2[C@@H]3C[C@H](C)C4=CC(=O)CC[C@]4(C)[C@H]3CC[C@@]21C
inactive: outcome [16, 18]

CCN(CC)CCc1c[nH]c2ccccc12
inactive: max response [9] -3.07% | max response [15] -19.3% | max response [10] -2.44% | outcome [12] | Potency [17] | Potency [13] | Potency [14]

Nc1ccn(C[C@@H](CO)OCP(=O)(O)O)c(=O)n1
inactive: max response [15] -9.56%

COC(=O)C(c1ccccc1)C1CCCCN1 (centres undefined)
active: Potency [8] 4260 nM
inactive: Potency [1] | Potency [2] | Potency [4] | Potency [5] | Potency [6] | Potency [7] | max response [15] 5.58%

O=C1Nc2ccc(Cl)cc2C(c2ccccc2)=NC1O (centres undefined)
inactive: Potency [1] | Potency [2] | Potency [3] | Potency [4] | Potency [5] | Potency [6] | Potency [7] | Potency [8] | max response [15] -4.67% and -16.2%

Cc1cccc(C)c1NC(=O)CN1CCCCCC1
inactive: outcome [16, 18]

CN1C[C@H](C(=O)N[C@]2(C)O[C@@]3(O)[C@@H]4CCCN4C(=O)[C@H](Cc4ccccc4)N3C2=O)C=C2c3cccc4[nH]cc(c34)C[C@H]21
active: Potency [1] 794 nM | Potency [2] 1690 nM | Potency [3] 1580 nM | Potency [4] 708 nM | Potency [5] 1120 nM | Potency [6] 794 nM | Potency [7] 447 nM | Potency [8] 53.6 nM
inactive: max response [15] -3.72%

Cc1ccc(C(C)C)c(O)c1
inactive: outcome [16, 18]

CS(=O)(=O)c1ccc([C@@H](O)[C@@H](CF)NC(=O)C(Cl)Cl)cc1
inactive: outcome [16, 18]

COc1ccc2c(c1)C13CCCC[C@@H]1C(C2)N(C)CC3 (some centres undefined)
inactive: Potency [6] | max response [15] 18.3%
active: Potency [3] 3550 nM | Potency [8] 1200 nM

O=C(Nc1ccc(Br)cc1)c1cc(Br)cc(Br)c1O
inactive: Potency [1] | Potency [2] | Potency [3] | Potency [4] | Potency [5] | Potency [6] | Potency [7] | Potency [8] | outcome [9] | max response [15] -24% | max response [10] -23.1% | outcome [11] | outcome [12] | Potency [17] | Potency [13] | Potency [14]

FC(F)(F)c1ccccc1-n1ccnc1
inactive: outcome [16, 18]

Cc1nnc2n1-c1ccc(Cl)cc1C(c1ccccc1Cl)=NC2
inactive: max response [15] 1.66%

CC(C)[C@H]1C(=O)N2CCC[C@H]2[C@]2(O)O[C@](NC(=O)[C@@H]3C[C@@H]4c5cccc6[nH]cc(c56)C[C@H]4N(C)C3)(C(C)C)C(=O)N12
inactive: max response [15] 22.9%

Cc1nnc2n1-c1ccc(Cl)cc1C(c1ccccc1)=NC2
active: Potency [8] 4780 nM
inactive: Potency [1] | Potency [2] | Potency [3] | Potency [4] | Potency [6] | Potency [7] | max response [15] -2.21%

CC[N+](CC)(CCNC(=O)C(=O)NCC[N+](CC)(CC)Cc1ccccc1Cl)Cc1ccccc1Cl
inactive: outcome [16, 18]

CN1C(=O)CC(=O)N(c2ccccc2)c2cc(Cl)ccc21
inactive: Potency [1] | Potency [2] | Potency [3] | Potency [4] | Potency [5] | Potency [7] | Potency [8] | max response [15] 9.14%

C[C@](O)(CS(=O)(=O)c1ccc(F)cc1)C(=O)Nc1ccc(C#N)c(C(F)(F)F)c1
inactive: Potency [1] | Potency [2] | Potency [3] | Potency [4] | Potency [6] | Potency [7] | Potency [8] | outcome [9] | max response [15] 5.52% | max response [10] -9.3% | outcome [11] | outcome [12] | Potency [13]
active: Potency [14] 23500 nM

C[C@@H]1CC2=CC(=O)CC[C@@H]2[C@H]2CC[C@@]3(C)[C@@H](CC[C@]3(C)O)[C@@H]21
inactive: max response [9] -11% | max response [10] -27.8% | outcome [12] | Potency [17] | Potency [13] | Potency [14]

NCCCC[C@H](N[C@@H](CCc1ccccc1)C(=O)O)C(=O)N1CCC[C@H]1C(=O)O
inactive: outcome [16, 18]

CN1C(=O)C(O)N=C(c2ccccc2)c2cc(Cl)ccc21 (centres undefined)
inactive: Potency [1] | Potency [2] | Potency [3] | Potency [4] | Potency [5] | Potency [6] | Potency [7] | Potency [8]

Nc1ccc(S(=O)(=O)Nc2ccnn2-c2ccccc2)cc1
inactive: outcome ([16]; at 17.4 µM (top of the series)) | outcome ([16]; at 44.8 µM (top of the series))

O=C(O)Cc1cccc2ccccc12
inactive: outcome ([16]; at 44.8 µM (top of the series)) | outcome ([16]; at 92 µM (top of the series))
